Reference: PubChem BioAssay (NCATS)
Inconclusive results are not listed. The source made the active and inactive calls. Unless noted, the call rests on the fitted dose curve; in most records, active means well fitted curve in the direction sought with a large enough effect; inconclusive means small, poorly fitted or top-dose-only effect, or another doubt; inactive means no such curve, though single readings can be large; an effect the other way counts as inactive or inconclusive.

What was measured:
[1] = target: Ferritin light chain (Equus caballus) (UniProt P02791); assay: qHTS Validation Assay for Identification of Novel General Anesthetics (AID 2323); further: series mostly up to about 77 µM
Procedure, shortened: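 Normalized fluorescence response, scaled between free 1-AMA and 1-AMA/apoferritin complex, fitted to a four-parameter Hill equation for concentration-effect values. Binding mix: 10 uM horse-spleen apoferritin, 50% saturated 1-AMA in PBS; read 380/535 nm after 10 min.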

[2] = target: ATP-dependent DNA helicase Q1 (Homo sapiens) (UniProt P46063); assay: qHTS Validation Assay for Inhibitors of RecQ-Like Dna Helicase 1 (RECQ1) (AID 2353)
Procedure, shortened: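 50 nM RECQ1T1 preincubated 15 min with compound in Tris pH 8.0 buffer with MgCl2, DTT, Tween-20 and 2.5 ug/ml poly(dI-dC); started with 200 nM TAMRA/BHQ-2 forked duplex and 2 mM ATP. Unwinding read as fluorescence (525/598 nm), two reads 2 h apart.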

[3] = Cytometric Cell-Based qHTS for Inhibitors of the mTORC1 Signaling Pathway in MEF (Tsc2-/-, p53-/-) Cells (AID 2660);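 further: percent of cells above a phospho-rpS6 to PI ratio cutoff in each well; series mostly up to about 38 µM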
Procedure, shortened: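 Tsc2-/-, p53-/- MEFs (empty vector) exposed to compound 24 h at 37 C, fixed, stained with Alexa-488 anti-phospho-rpS6 Ser235/236 and propidium iodide. Acumen laser scanning; phospho-S6/PI ratio thresholded against 7.5 nM rapamycin, reported as % positive cells.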

[4] = High Content Imaging Cell-Based qHTS for Inhibitors of the mTORC1 Signaling Pathway in MEF (Tsc2-/-, p53-/-) Cells (AID 2666);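 further: percent of cells scored positive for phospho-rpS6 Ser235/236 immunostaining by imaging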
Procedure, shortened: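 Cells were plated, dosed with compound after 24 hrs, and incubated another 24 hrs at 37 degree Celsius. Fixed cells were immunostained for phospho-rpS6 Ser235/236 and counterstained, and the normalized signal was scored as % active cells against rapamycin and DMSO controls.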

[5] = Validation screen for small molecules that induce DNA re-replication in MCF 10A normal breast cells (AID 463097); further: nearly all actives have a fitted effect of over 60% in size
Procedure, shortened: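 Following 48 hr compound incubation (37 C, 5% CO2), MCF 10A cells receive Hoechst for 40 min at 37 C. Nuclei are then scanned (excitation 405 nm, emission 500-530 nm) for total fluorescence intensity.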

[6] = target: Ubiquitin carboxyl-terminal hydrolase 2 (Homo sapiens) (UniProt O75604); assay: qHTS Validation Assay for Inhibitors of Ubiquitin-specific Protease USP2a Using CHOP2 as the Reporter (AID 463106)
Procedure, shortened: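 10nM USP2 core + cpd, 30min RT; add 25nM Ub-CHOP2/25nM substrate; 60min RT; FI 485/531nm. Buffer Tris pH 8.0, CaCl2, BME, CHAPS. Norm. to NEM = 100% inhibition; time-zero read flags fluorescent artifacts.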

[7] = target: DNA polymerase III PolC-type (Bacillus subtilis (strain 168)) (UniProt P13267); assay: qHTS Validation Assay for the Inhibitors of DNA Replication in Gram-Positive Bacteria (AID 485295);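 further: reconstituted holoenzyme with PolC plus beta clamp SSB and primase; PicoGreen fluorescence of double-stranded DNA made on primed circular M13 template; series mostly up to about 57 µM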
Procedure, shortened: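 Inhibition of DNA synthesis by the reconstituted PolC holoenzyme, monitored through PicoGreen staining of dsDNA formed from ssM13Gori, dNTPs and NTPs, with compound preincubation and room-temperature reaction.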

[8] = target: Tumor susceptibility gene 101 protein (Homo sapiens) (UniProt Q99816); assay: qHTS Validation Assay for Iinhibitors of HIV-1 Budding by Blocking the Interaction of PTAP/TSG101 (AID 485342; calls by dose curve)
Procedure, shortened: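 Compound wells held the Tsg101 binding domain (10 uM) and a FITC-conjugated PTAP peptide (50 nM) in buffer at pH 7.5 containing 0.15 M NaCl and 0.01% Tween 20; polarization was recorded after 20 min, r.t.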

[9] = qHTS Validation Assay to Find Inhibitors of Chronic Active B-Cell Receptor Signaling (AID 485345; active means well fitted curve in the direction sought with a large enough effect in the main read-out, with a control signal flat, not every such curve was filed as active)
Procedure, shortened: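 Read-out: ratio of filter-corrected green (IkappaBalpha fusion) to red (native) luciferase signal in doxycycline-induced TMD8 cells after 4 h at 37C. Titration spanned 46 uM–3 nM; Data were normalised to basal cells and 10 uM MG-132 wells.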

[10] = target: Beta-2 adrenergic receptor (Homo sapiens) (UniProt P07550); assay: qHTS validation assay of beta-arrestin-biased ligands of beta2-adrenergic receptor (AID 485366)
Procedure, shortened: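 Tango cells expressing recombinant beta2-AR and beta-arrestin with tTA-driven luciferase, in DMEM with 1% FBS. Compounds were titrated up to 46 microM for 18 hr at 37 degrees C. Luminescence was read 15 min after substrate; curves were fitted and class-assigned.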

[11] = target: ATP-dependent 6-phosphofructokinase (Trypanosoma brucei brucei) (UniProt O15648); assay: qHTS Validation Assay to Find Inhibitors of T. brucei phosphofructokinase (AID 485368)
Procedure, shortened: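 Activity was read as ADP production by luminescence (ADP-Glo) after 45 min at room temperature. The enzyme was 1.25nM PFK in 0.1M TEA pH 8.0 with 0.5 mM F6P, 0.1mM ATP and 5 mM MgCl2. Compounds were titrated up to 57 uM and % activity normalized to no-enzyme and full-enzyme controls.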

[12] = Quantitative high throughput screen for delayed death inhibitors of the malarial parasite plastid, 96 hour incubation (AID 488745);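 further: luciferase-expressing P. falciparum in erythrocytes at 2% hematocrit and 0.1% parasitemia; series mostly up to about 29 µM; nearly all actives have a fitted effect of over 70% in size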
Procedure, shortened: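 Infected erythrocytes were added to compound in Albumax-supplemented RPMI 1640 at 0.1% parasitemia and 2% hematocrit (final), incubated 96 h at 37 C under 5% CO2, then luciferase reagent was added and luminescence measured.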

[13] = Quantitative high throughput screen for delayed death inhibitors of the malarial parasite plastid, 48 hour incubation (AID 488752); further: nearly all actives have a fitted effect of over 65% in size
Procedure, shortened: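 Readout is firefly luciferase luminescence from a reporter integrated into the parasite genome, with lower signal taken as inhibited growth. Infected red cells (0.1% parasitemia, 2% hematocrit final) are cultured with compound for one 48 h cycle at 37 C.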

[14] = target: Thioredoxin reductase 1, cytoplasmic (Rattus norvegicus) (UniProt O89049); assay: qHTS Assay for Substrates of Mammalian Selenoprotein Thioredoxin Reductase 1 (TrxR1) (AID 488772);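 further: NADPH fluorescence in the first read after selenite addition and not the 8 min delta; series mostly up to about 57 µM; a drop in NADPH fluorescence below the no-compound background marks a TrxR1 substrate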
Procedure, shortened: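 Quantitative HTS in Tris-HCl buffer at pH 7.5 with EDTA and Tween-20, using rat TrxR1, 400 uM NADPH and 400 uM selenite (final). A fall in initial NADPH fluorescence relative to background marked substrate behaviour.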

[15] = target: Thioredoxin reductase 1, cytoplasmic (Rattus norvegicus) (UniProt O89049); assay: qHTS Assay for Inhibitors of Mammalian Selenoprotein Thioredoxin Reductase 1 (TrxR1) (AID 488773); settings: Potency: inhibition;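 further: drop in NADPH fluorescence over an 8 min run after selenite addition; series mostly up to about 57 µM; nearly all actives have a fitted effect of over 40% in size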
Procedure, shortened: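 Steps: enzyme (90 nM) plus NADPH (400 uM final), 5 min at ~22 deg C; compound added, 15 min; selenite (400 uM final) added; fluorescence followed for 8 min. Concentration-response curves derived from the normalized delta values.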

[16] = target: M-phase phosphoprotein 8 (Homo sapiens) (UniProt Q99549); assay: qHTS Validation Assay for Inhibitors for MPP8 Chromodomain Interactions with Methylated Histone Tails (AID 488949);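 further: 50 nM MPP8 with 50 nM peptide preformed then compounds added for 30 min; AlphaScreen signal from MPP8 chromodomain bound to biotinylated H3K9me3 peptide; top concentration of the series differs between compounds; nearly all actives have a fitted effect of over 55% in size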
Procedure, shortened: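 Chemiluminescent proximity assay: histidine-tag capture via nickel acceptor beads, biotin peptide via streptavidin donor beads. Protein and peptide each at 50 nM, pH 7.4, with 30 min incubations at room temperature for complex formation, compound exposure and bead binding.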

[17] = High Content Imaging Cell-Based qHTS for Inhibitors of the mTORC1 Signaling Pathway in MEF Cells (AID 2667);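 further: Tsc2-/- p53-/- MEFs stably re-expressing wild-type Tsc2 exposed 24 h; series mostly up to about 38 µM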
Procedure, shortened: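 Immunofluorescence for rpS6 phosphorylation in MEFs of Tsc2-/-, p53-/- background rescued with WT Tsc2. Compound exposure lasted 24 hrs. Inhibition was scored against rapamycin-treated control wells.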

[18] = Cytometry Cell-Based qHTS for Inhibitors of the mTORC1 Signaling Pathway in MEF cells (AID 2668);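 further: Tsc2-/- p53-/- mouse embryonic fibroblasts stably re-expressing wild-type Tsc2; percent cells positive for phospho-rpS6 Ser235/236 relative to propidium iodide stain; series mostly up to about 38 µM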
Procedure, shortened: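 In MEFs grown in DMEM + 10% FBS, a 24 hrs compound exposure preceded imaging of phospho-rpS6 Ser235/236 by laser-scanning cytometry.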

[19] = target: Flap endonuclease 1 (Homo sapiens) (UniProt P39748); assay: qHTS Validation Assay for the Inhibitors of Human Flap endonuclease 1 (FEN1) (AID 488816)
Procedure, shortened: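 Readings taken at 0 and 15 min after starting the reaction with 50 nM (final) substrate supplied the signal. Compounds had first sat with 10 nM FEN1 reagent for 15 min at room temperature. Values come from Hill-equation concentration-response fits.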

Measured: Potency

Sequence of DNA polymerase III PolC-type (Bacillus subtilis (strain 168)) (P13267 whole entry, looked up): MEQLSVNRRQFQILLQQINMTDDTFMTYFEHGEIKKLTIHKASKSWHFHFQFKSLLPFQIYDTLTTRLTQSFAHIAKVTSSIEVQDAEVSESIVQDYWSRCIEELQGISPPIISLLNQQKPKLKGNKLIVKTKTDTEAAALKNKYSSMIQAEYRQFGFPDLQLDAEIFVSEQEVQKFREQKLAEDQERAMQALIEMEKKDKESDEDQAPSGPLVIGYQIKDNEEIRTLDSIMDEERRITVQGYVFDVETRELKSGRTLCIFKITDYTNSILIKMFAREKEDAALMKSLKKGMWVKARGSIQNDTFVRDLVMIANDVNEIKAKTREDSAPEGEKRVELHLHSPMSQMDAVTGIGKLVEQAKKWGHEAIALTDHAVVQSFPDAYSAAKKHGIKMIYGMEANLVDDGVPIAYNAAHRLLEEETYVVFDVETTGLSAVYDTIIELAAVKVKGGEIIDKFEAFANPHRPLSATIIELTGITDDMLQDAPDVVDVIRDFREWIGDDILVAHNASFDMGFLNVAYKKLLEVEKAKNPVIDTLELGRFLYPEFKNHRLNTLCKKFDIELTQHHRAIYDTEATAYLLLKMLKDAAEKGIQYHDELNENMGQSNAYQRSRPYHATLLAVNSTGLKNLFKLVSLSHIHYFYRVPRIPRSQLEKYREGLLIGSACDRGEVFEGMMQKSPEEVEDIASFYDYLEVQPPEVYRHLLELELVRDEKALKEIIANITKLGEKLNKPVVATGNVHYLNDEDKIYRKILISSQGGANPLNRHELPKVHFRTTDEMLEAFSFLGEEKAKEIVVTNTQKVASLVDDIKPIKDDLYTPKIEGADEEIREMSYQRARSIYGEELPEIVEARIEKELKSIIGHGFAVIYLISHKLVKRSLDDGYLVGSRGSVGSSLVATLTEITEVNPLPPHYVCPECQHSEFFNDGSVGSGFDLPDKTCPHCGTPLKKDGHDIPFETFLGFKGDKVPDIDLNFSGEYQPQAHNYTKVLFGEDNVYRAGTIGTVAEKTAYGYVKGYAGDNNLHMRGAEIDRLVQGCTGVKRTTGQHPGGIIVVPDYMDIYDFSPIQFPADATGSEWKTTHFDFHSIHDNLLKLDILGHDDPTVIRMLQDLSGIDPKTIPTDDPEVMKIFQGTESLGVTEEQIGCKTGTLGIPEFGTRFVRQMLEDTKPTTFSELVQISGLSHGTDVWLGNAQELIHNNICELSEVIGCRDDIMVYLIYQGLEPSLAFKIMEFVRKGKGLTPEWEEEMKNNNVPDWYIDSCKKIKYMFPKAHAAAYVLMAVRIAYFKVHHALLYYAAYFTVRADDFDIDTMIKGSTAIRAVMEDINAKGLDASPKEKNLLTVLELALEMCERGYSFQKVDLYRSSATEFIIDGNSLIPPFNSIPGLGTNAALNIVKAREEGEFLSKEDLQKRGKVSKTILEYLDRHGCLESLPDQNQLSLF
Sequence of Tumor susceptibility gene 101 protein (Homo sapiens) (Q99816 whole entry, looked up, the tested form may be a part): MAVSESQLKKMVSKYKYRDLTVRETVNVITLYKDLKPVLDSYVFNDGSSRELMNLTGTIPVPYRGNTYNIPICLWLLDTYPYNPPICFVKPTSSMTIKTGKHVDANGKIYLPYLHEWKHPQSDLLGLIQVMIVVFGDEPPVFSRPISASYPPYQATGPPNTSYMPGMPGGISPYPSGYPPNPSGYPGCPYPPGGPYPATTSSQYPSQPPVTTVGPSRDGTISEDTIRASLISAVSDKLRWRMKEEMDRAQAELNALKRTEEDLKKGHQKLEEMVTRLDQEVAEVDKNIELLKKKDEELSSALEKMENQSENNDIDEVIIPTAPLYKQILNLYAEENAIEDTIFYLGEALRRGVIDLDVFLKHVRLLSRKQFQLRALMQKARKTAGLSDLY
Sequence of Thioredoxin reductase 1, cytoplasmic (Rattus norvegicus) (O89049 whole entry, looked up): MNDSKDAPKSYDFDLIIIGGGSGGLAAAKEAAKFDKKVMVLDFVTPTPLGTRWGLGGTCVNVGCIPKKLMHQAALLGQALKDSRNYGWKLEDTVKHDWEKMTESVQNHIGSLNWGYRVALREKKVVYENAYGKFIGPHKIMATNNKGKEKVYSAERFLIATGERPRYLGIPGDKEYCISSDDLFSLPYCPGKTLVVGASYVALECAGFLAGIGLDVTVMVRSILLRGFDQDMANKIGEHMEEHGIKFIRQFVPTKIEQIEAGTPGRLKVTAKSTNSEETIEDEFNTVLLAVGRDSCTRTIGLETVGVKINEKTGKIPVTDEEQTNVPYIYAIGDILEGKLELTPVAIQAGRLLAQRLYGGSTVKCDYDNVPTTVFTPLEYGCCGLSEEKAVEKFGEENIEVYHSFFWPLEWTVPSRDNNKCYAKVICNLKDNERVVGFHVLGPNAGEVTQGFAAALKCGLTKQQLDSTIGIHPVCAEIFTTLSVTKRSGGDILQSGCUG
Sequence of Ferritin light chain (Equus caballus) (P02791 2-175 limits assumed): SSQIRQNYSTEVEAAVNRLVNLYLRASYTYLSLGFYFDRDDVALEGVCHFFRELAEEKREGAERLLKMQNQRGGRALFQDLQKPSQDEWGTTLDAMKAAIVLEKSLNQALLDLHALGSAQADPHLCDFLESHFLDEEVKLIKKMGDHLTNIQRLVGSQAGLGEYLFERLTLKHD
Sequence of ATP-dependent 6-phosphofructokinase (Trypanosoma brucei brucei) (O15648 whole entry, looked up): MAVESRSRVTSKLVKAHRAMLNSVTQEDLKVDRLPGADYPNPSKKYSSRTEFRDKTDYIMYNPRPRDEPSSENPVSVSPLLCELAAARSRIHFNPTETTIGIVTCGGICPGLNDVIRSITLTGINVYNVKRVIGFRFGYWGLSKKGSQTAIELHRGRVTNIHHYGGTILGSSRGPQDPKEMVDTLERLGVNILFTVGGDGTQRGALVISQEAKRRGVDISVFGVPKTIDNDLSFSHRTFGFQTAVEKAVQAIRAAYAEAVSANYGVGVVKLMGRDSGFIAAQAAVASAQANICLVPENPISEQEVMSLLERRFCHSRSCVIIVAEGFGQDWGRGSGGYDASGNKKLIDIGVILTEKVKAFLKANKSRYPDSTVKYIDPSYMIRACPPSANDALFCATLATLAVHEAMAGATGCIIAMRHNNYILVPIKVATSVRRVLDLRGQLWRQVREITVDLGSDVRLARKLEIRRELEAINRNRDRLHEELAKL
Sequence of ATP-dependent DNA helicase Q1 (Homo sapiens) (P46063 whole entry, looked up): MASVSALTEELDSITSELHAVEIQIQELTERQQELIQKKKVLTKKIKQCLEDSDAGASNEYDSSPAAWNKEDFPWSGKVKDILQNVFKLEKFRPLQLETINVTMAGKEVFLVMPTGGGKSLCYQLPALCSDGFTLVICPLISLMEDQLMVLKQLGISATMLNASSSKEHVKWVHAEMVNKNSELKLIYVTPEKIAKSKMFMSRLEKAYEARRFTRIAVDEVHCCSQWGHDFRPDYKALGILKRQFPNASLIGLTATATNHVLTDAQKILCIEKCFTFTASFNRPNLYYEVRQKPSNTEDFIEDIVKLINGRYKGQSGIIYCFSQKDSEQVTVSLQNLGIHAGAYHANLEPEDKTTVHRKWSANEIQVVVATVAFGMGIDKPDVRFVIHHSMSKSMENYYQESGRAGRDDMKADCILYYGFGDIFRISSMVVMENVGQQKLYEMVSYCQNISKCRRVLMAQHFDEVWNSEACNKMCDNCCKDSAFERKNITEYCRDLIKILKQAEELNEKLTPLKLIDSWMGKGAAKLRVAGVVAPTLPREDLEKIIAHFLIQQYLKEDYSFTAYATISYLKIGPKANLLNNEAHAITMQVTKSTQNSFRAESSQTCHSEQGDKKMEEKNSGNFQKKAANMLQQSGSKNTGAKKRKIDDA
Sequence of Flap endonuclease 1 (Homo sapiens) (P39748 whole entry, looked up): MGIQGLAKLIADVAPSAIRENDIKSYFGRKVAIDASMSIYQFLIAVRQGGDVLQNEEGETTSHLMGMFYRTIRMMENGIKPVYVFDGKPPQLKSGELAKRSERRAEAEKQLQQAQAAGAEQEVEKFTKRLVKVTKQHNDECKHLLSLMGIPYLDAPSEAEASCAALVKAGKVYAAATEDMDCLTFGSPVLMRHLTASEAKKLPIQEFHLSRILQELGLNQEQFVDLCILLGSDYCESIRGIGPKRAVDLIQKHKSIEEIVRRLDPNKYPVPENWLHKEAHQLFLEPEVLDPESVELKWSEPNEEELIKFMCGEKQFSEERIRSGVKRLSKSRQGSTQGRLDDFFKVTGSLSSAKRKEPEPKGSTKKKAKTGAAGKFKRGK
Sequence of Beta-2 adrenergic receptor (Homo sapiens) (P07550 whole entry, looked up): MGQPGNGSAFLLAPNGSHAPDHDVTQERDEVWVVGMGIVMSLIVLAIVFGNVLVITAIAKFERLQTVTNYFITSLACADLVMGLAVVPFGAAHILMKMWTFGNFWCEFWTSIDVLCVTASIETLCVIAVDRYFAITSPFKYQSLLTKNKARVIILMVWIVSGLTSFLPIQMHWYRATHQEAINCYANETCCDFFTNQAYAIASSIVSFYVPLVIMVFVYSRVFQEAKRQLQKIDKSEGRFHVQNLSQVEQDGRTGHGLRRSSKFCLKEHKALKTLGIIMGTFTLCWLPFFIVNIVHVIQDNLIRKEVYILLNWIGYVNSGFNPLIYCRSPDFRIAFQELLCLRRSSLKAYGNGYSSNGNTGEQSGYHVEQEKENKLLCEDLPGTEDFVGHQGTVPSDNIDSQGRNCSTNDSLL

CC12CC3CC(C)(C1)CC(N)(C3)C2
inactive: [1] | [2] | [3] | [4] | [5] | [6] | [7] | [8] | [9] | [10] | [11] | [12] | [13] | [14] | [15] | [16]

Cc1cn([C@H]2C=C[C@@H](CO)O2)c(=O)[nH]c1=O
inactive: [1] | [2] | [3] | [4] | [17] | [18] | [5] | [6] | [7] | [8] | [9] | [10] | [13] | [14] | [15] | [19] | [16]

O=C(C1CCCCC1)N1CC(=O)N2CCc3ccccc3C2C1 (stereo unspecified)
inactive: [1] | [2] | [3] | [4] | [17] | [18] | [5] | [7] | [8] | [9] | [10] | [12] | [13] | [14] | [15] | [19] | [16]

COc1nc(C)nc(Cl)c1NC1=NCCN1
inactive: [1] | [2] | [3] | [4] | [17] | [18] | [5] | [6] | [7] | [8] | [9] | [10] | [11] | [12] | [13] | [14] | [15] | [19] | [16]

Nc1ccn([C@H]2CC[C@@H](CO)O2)c(=O)n1
inactive: [1] | [2] | [3] | [4] | [17] | [18] | [5] | [7] | [8] | [9] | [10] | [11] | [12] | [13] | [14] | [19] | [16]

CS(=O)(=O)Nc1ccc([N+](=O)[O-])cc1Oc1ccccc1
inactive: [1] | [2] | [3] | [4] | [18] | [5] | [6] | [7] | [8] | [9] | [10] | [12] | [13] | [14] | [15] | [16]

CC(C)Cc1ccc(C(C)C(=O)O)cc1 (stereo unspecified)
inactive: [1] | [2] | [3] | [4] | [18] | [5] | [7] | [8] | [9] | [10] | [11] | [12] | [13] | [14] | [15] | [16]

Cc1ccccc1N1C(=O)c2cc(S(N)(=O)=O)c(Cl)cc2NC1C (stereo unspecified)
inactive: [1] | [2] | [3] | [4] | [17] | [18] | [5] | [7] | [8] | [9] | [10] | [11] | [12] | [13] | [14] | [15] | [19] | [16]
